Data: PubChem BioAssay AID1851 (National Center for Advancing Translational Sciences (NCATS), 2009)
The whole screen tested about 16,000 compounds, of which about 2,600 (16%) were called active. Not shown: some 20% with an inconclusive outcome. Calls come from the whole dose curve; as a rule, active = well fitted curve in the direction sought with a large enough effect; inconclusive = small, poorly fitted or top-dose-only effect, or effect the other way; inactive = no such curve, though single readings can be large or run the other way. These entries were drawn from the full list.

The compounds below were run against Cytochrome P450 2D6 (Homo sapiens) (UniProt P10635) (assay: Cytochrome panel assay with activity outcomes). Conditions: recombinant CYP, pro-luciferin dealkylation, luminescence, p450-cyp2d6; series mostly up to 57.1 µM; activity, negative = inhibition: at the top concentration.
% is set by controls: 0 for no effect and ±100 for the full control effect.

Sequence of Cytochrome P450 2D6 (Homo sapiens) (P10635 whole entry, looked up): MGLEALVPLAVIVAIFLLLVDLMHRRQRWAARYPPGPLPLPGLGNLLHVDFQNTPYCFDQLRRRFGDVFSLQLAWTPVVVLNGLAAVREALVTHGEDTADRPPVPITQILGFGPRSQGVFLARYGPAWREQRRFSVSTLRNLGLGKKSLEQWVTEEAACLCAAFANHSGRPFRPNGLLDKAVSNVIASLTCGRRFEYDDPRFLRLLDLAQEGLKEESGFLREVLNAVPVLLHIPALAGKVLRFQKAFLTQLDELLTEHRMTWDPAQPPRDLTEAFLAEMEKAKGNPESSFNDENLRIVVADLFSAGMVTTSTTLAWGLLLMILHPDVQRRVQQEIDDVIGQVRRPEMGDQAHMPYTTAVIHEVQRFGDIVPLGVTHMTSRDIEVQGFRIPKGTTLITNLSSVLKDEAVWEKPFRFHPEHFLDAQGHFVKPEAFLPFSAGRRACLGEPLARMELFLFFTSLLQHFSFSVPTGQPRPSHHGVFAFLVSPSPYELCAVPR

activity, negative = inhibition, inactive:
Cc1cc(=Nc2ccc3c(c2)c(N)cc(C)[n+]3C)nc(N)n1C 2.81% [at 11.4 µM]
COc1ccc(COc2ccsc2C(=O)Nc2ccc(Cl)c(Cl)c2)cc1 -13.6%
CCOc1ccc(-c2nn(-c3ccccc3)cc2/C=C2\SC(N)=NC2=O)cc1C -9.88%
COCCn1c(=O)c(C)nc2cnc(N3CCNCC3)nc21 -1.98%
C#CCCCO/N=C1/C[C@@H](O)[C@@H](O)[C@@H]2[C@@H]3C(=O)N(CC)C(=O)[C@H]3CC[C@H]12 14.7% [at 11.4 µM]
O=C1CN(c2nc(-c3ccccc3)c3cc(Br)ccc3n2)c2ccccc2N1 -28.2%
COc1ccc(C(=O)CN2C(=O)NC(C)(c3ccccc3)C2=O)cc1OC (stereo not drawn) 29.8%
CCn1c(Cc2ccccc2)nnc1SCC(=O)NC(C)(C)C 1.85%
CCC(=O)Nc1ccc(C(=O)CSc2nnc(-c3ccc(O)cc3)n2CC2CCCO2)cc1OC (stereo not drawn) 2.81%
Cc1nn(-c2ccccc2)c2c1C(c1ccc(O)c(O)c1)N1C(=N2)C(Nc2ccccc2)=Nc2ccccc21 (stereo not drawn) -1.07%
COc1cc(C=O)ccc1OCCCOc1ccccc1C(=O)O 14.2%
O=C(CCn1nc(-c2ccc(Cl)cc2)ccc1=O)NCc1ccccn1 -5.6%
Cc1ccc(OCC(O)CNC(=O)c2ccccc2C(=O)O)cc1 (stereo not drawn) 19.5%
COc1c(N2CCN(C(=S)Nc3ccc(F)cc3)C(C)C2)c(F)cc2c(=O)c(C(=O)O)cn(C3CC3)c12 (stereo not drawn) -2.42%
COCC(=O)N(C)c1nnc(-c2ccc([N+](=O)[O-])cc2)s1 6.42%
CCCCn1nnnc1SCC(=O)N1CCCC1 1.31%
C[C@@]1(C(NC(=O)c2cccs2)c2ccc(-c3ccccc3)cc2)C[C@H]1C1CCCCC1 (stereo partly drawn) 7.48%
Cc1cc2nc3[nH]c4c(Cl)cc(Cl)cc4c3nc2cc1C 4.24% [at 11.4 µM]
CN1CCN(c2ncnc3ccc(-c4cccc(C#N)c4)cc23)CC1 -7.72%
O=C(O)c1cc2cc(Cc3cccnc3)ccc2o1 5.07%
CN(C)c1ncc2nc(-c3ccc(Cl)cc3)c(=O)n(Cc3cccs3)c2n1 0.505%
COCCn1c(=O)c(-c2cn(C)c3ccccc23)nc2cnc(Oc3ccccc3)nc21 8.26%
COc1ccc(CCNC[C@H](O)c2ccc(O)cc2)cc1OC 0.765%

AC50, active:
NCCCCCCNS(=O)(=O)c1cccc2c(Cl)cccc12 12.6 µM
c1ccc(CNc2ncnc3ccc(-c4cccnc4)cc23)cc1 10 µM
COc1cccc2c(=O)c(C(=O)NCc3cccs3)c[nH]c12 12.6 µM
c1ccc2c(c1)oc1c(NCCCn3ccnc3)ncnc12 1.26 µM
N#Cc1nc(COc2ccccc2Cl)oc1NCc1ccco1 2.82 µM
